# Results published in publication PMC7862700, “An all-to-all approach to the identification of sequence-specific readers for epigenetic DNA modifications on cytosine”.
# Tests used:
# Assay in all cases: DAPPL (digital affinity profiling via proximity ligation, sequencing); 10 mM Tris-HCl pH 7.5, 50 mM NaCl, 1 mM DTT, 4% glycerol, room temperature, 30 min; GST-TFs on glutathione beads, 16-mer random dsDNA library, 0.1% formaldehyde crosslink after washing; high values mean tight binding
# Conditions in all cases: protein: recombinant; tags: N-terminal GST; dsDNA, one strand shown
# FLI1 = target: T1, FLI1 (Homo sapiens, UniProt Q01543 1-452)
# T1 sequence: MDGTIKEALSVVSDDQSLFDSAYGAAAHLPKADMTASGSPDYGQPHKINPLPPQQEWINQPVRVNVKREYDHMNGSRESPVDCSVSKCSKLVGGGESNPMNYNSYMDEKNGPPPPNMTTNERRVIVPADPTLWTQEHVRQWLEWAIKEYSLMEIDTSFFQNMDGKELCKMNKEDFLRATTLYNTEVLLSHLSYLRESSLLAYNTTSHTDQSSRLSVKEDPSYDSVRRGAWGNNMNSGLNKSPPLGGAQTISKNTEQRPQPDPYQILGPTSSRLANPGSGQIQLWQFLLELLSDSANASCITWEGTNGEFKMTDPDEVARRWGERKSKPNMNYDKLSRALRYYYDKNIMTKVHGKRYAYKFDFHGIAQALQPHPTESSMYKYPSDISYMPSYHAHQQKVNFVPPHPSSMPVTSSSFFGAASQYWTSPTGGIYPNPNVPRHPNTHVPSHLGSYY
# Procedure, shortened: (§1)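 Human transcription factors fused to GST were expressed in yeast, captured on glutathione beads, given DNA barcodes and pooled with a GST-only negative control. Pools were incubated with 200 nmole of a 16-mer random double-stranded DNA library in Tris/NaCl/DTT/glycerol buffer at room temperature for 30 min. They were then washed, crosslinked with 0.1% formaldehyde, proximity-ligated (BsaI/T4 ligase, 1 h, 37 °C), PCR-amplified and sequenced on an Illumina NextSeq500. Binding signal is each 6-mer's read frequency for a factor divided by its frequency for the GST control.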
# ELK1 = target: T2, ELK1 (Homo sapiens, UniProt P19419 1-428)
# T2 sequence: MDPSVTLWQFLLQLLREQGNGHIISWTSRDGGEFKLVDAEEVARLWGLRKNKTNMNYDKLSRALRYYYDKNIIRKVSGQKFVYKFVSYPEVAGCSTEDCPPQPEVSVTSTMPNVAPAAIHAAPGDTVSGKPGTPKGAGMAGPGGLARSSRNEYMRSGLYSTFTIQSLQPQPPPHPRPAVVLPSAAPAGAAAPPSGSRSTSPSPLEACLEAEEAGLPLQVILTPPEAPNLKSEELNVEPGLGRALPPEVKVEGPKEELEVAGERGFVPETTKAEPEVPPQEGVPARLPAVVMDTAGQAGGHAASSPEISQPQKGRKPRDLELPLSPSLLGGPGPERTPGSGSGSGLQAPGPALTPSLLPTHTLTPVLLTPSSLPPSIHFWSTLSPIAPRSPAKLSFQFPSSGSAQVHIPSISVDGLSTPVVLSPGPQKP
# Procedure, shortened: as §1
# GABPA = target: T3, GABPA (Homo sapiens, UniProt Q06546 1-454)
# T3 sequence: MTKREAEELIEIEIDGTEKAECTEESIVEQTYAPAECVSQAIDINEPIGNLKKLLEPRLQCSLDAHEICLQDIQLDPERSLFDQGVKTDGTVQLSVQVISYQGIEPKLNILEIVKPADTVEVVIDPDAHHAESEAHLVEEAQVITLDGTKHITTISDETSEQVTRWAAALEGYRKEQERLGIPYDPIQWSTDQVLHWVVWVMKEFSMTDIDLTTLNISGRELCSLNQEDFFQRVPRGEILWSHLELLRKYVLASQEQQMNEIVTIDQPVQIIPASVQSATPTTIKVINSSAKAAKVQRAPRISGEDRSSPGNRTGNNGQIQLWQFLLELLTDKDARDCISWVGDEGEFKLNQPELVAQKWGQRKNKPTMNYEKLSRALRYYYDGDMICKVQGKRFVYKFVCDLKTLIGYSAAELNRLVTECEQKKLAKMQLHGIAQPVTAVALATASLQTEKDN
# Procedure, shortened: as §1
# ELF1 = ELF1 (Homo sapiens, UniProt P32519 1-619)
# Chain of ELF1 (P32519 whole entry): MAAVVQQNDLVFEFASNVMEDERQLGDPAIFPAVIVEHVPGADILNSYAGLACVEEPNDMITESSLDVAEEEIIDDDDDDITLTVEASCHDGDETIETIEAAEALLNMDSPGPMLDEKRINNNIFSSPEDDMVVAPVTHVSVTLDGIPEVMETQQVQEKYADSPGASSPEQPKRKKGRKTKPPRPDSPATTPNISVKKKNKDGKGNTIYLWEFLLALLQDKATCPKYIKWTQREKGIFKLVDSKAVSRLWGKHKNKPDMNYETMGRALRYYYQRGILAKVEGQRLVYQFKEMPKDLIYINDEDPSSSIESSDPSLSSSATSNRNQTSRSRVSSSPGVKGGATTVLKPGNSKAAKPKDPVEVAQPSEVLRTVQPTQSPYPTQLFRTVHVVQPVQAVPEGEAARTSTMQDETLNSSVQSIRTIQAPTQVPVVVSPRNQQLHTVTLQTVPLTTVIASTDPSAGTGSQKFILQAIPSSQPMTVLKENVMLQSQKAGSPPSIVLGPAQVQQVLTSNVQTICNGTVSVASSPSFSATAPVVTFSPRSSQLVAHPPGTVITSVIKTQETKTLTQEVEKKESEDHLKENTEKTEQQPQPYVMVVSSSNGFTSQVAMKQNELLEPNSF
# Procedure, shortened: as §1
# EHF = target: T4, EHF (Homo sapiens, UniProt Q9NZC4 1-300)
# T4 sequence: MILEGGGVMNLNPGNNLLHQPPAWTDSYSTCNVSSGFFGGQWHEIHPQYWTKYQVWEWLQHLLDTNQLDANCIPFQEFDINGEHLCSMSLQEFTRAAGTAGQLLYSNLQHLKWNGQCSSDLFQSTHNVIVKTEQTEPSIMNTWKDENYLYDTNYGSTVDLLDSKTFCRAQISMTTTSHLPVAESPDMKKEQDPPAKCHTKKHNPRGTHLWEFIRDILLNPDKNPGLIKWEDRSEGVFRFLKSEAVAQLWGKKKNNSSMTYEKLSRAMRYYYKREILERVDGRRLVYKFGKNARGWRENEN
# Procedure, shortened: as §1
# SPIC = target: T5, SPIC (Homo sapiens, UniProt Q8N5J4 1-248)
# T5 sequence: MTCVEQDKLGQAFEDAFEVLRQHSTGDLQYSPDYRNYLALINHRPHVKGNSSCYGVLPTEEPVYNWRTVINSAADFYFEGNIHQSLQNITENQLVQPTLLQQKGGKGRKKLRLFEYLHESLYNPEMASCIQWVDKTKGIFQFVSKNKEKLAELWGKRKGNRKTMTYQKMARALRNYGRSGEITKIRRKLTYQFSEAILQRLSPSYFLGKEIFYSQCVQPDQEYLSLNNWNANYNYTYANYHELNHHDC
# Procedure, shortened: as §1
# ELF4 = ELF4 (Homo sapiens, UniProt Q99607 1-663)
# Chain of ELF4 (Q99607 whole entry): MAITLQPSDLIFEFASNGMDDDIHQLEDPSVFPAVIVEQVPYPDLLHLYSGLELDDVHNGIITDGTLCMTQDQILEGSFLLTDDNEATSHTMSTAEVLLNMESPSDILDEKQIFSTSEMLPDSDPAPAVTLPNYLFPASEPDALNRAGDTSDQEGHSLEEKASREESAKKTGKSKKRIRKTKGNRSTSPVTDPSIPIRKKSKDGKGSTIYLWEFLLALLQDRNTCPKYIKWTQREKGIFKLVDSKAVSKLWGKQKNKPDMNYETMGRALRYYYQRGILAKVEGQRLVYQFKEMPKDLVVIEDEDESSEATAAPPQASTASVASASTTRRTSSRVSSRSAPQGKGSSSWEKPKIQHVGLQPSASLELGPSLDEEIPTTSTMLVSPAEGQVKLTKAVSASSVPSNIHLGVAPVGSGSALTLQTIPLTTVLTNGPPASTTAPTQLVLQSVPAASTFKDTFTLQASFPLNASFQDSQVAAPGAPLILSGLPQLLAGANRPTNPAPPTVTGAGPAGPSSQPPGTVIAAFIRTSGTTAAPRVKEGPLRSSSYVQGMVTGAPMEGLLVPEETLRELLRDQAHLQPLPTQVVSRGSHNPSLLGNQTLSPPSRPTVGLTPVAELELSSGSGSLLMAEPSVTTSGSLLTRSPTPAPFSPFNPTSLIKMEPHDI
# Procedure, shortened: as §1
# ELK4 = target: T6, ELK4 (Homo sapiens, UniProt P28324-2 1-405)
# T6 sequence: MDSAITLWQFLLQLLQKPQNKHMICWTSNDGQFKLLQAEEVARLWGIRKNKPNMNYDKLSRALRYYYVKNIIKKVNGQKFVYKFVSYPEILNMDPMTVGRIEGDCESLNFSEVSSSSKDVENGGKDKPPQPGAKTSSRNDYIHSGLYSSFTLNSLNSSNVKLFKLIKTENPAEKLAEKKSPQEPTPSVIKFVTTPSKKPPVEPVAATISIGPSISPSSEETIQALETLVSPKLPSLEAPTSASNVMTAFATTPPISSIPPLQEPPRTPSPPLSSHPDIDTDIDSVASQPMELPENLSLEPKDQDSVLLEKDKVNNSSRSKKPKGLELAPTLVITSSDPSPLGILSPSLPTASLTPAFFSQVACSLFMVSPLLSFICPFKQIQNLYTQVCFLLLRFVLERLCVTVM
# Procedure, shortened: as §1
# ELF3 = target: T7, ELF3 (Homo sapiens, UniProt P78545 1-371)
# T7 sequence: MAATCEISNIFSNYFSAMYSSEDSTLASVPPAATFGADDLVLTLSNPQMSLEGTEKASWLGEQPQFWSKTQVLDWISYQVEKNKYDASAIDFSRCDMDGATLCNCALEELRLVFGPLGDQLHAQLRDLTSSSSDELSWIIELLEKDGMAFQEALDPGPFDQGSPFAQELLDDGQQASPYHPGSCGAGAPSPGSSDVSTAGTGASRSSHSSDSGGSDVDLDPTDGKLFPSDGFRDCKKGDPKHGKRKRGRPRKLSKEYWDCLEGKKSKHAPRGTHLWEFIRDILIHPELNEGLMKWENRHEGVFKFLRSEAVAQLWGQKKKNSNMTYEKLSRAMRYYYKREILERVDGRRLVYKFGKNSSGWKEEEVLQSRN
# Procedure, shortened: as §1
# ERF = target: T8, ERF (Homo sapiens, UniProt P50548 1-548)
# T8 sequence: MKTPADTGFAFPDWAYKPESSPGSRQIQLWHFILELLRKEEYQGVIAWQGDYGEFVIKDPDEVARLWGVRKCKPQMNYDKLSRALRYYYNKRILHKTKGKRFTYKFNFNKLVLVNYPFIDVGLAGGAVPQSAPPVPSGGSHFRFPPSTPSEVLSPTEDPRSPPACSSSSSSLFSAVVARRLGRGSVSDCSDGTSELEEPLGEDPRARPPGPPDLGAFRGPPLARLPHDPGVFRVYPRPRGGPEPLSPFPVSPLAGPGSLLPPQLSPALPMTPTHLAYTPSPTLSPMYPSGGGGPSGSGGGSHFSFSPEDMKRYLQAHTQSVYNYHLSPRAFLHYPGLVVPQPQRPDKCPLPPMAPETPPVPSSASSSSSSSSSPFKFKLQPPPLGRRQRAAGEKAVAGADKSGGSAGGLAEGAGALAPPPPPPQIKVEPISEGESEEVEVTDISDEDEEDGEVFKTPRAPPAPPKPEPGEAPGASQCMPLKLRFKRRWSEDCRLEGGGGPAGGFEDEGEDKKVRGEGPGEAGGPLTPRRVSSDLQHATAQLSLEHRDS
# Procedure, shortened: as §1
# ETV7 = target: T9, ETV7 (Homo sapiens, UniProt Q9Y603 1-341)
# T9 sequence: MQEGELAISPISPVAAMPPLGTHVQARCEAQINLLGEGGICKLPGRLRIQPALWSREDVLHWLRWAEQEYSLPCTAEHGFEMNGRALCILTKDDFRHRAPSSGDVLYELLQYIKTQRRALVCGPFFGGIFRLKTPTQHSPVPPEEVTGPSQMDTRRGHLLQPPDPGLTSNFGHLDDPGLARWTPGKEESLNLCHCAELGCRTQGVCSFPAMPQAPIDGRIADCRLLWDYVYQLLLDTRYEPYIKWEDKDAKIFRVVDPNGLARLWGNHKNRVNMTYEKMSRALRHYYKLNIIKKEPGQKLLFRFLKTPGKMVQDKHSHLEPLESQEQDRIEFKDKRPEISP
# Procedure, shortened: as §1
# ETV6 = ETV6 (Homo sapiens, UniProt P41212 1-452)
# Chain of ETV6 (P41212 whole entry): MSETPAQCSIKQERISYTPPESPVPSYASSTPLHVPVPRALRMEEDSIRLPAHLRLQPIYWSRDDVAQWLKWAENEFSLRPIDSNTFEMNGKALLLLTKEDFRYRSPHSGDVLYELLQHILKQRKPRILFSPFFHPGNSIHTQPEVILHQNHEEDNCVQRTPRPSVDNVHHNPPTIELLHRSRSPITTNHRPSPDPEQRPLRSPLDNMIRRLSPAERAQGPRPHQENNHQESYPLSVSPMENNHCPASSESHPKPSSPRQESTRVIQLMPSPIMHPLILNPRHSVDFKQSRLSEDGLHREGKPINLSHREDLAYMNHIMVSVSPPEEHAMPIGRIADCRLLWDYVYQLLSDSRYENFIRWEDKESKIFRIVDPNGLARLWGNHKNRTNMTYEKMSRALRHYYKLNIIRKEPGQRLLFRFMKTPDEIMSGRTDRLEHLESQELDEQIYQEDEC
# Procedure, shortened: as §1
sequence,measurement,setting,value
CACCTA,binding signal,FLI1,"1.06 fold enrichment (6-mer frequency, TF over GST control)"
same,binding signal,ELK1,"1.01 fold enrichment (6-mer frequency, TF over GST control)"
same,binding signal,GABPA,"1.04 fold enrichment (6-mer frequency, TF over GST control)"
same,binding signal,ELF1,"1.02 fold enrichment (6-mer frequency, TF over GST control)"
same,binding signal,EHF,"1.05 fold enrichment (6-mer frequency, TF over GST control)"
same,binding signal,SPIC,"1.09 fold enrichment (6-mer frequency, TF over GST control)"
same,binding signal,ELF4,"1.1 fold enrichment (6-mer frequency, TF over GST control)"
same,binding signal,ELK4,"1 fold enrichment (6-mer frequency, TF over GST control)"
same,binding signal,ELF3,"1.18 fold enrichment (6-mer frequency, TF over GST control)"
same,binding signal,ERF,"1.06 fold enrichment (6-mer frequency, TF over GST control)"
same,binding signal,ETV7,"1.08 fold enrichment (6-mer frequency, TF over GST control)"
same,binding signal,ETV6,"1.02 fold enrichment (6-mer frequency, TF over GST control)"
